From PubChem BioAssay AID1468 (National Center for Advancing Translational Sciences (NCATS), 2008)
The campaign covered roughly 280,000 compounds. About 1,100 (0.39%) were called active. Not shown: some 7% with an inconclusive outcome. Calls come from the whole dose curve; as a rule, active = well fitted inhibition curve with a large enough effect; inconclusive = small, poorly fitted or top-dose-only effect, or effect the other way; inactive = flat fitted curve, though single readings scatter. For the sample, actives were picked, then their nearest neighbours and some compounds at random.

molecular target: Microtubule-associated protein tau (Homo sapiens) (UniProt P10636); assay: qHTS for Inhibitors of Tau Fibril Formation, Fluorescence Polarization; settings: K18 P301L tau heparin fibrillization, Alexa594 FP, 6 h; series mostly up to 57.7 µM; activity, negative = inhibition: at the top concentration; note: nearly all actives have a fitted effect of over 55% in size
Description: NIH Molecular Libraries Probe Production Network [MLPCN]
NIH Chemical Genomics Center [NCGC]
Assay Provider: Carlo Ballatore, University of Pennsylvania
The microtubule-associated protein tau is an abundant protein in the axons of neurons that stabilizes microtubules. With its ability to modulate microtubule dynamics, tau contributes directly or indirectly, to key structural and regulatory cellular functions. Particularly important is the influence tau exerts on axonal transport, which allows signaling molecules, trophic factors and other essential cellular constituents to travel along the axons. Under pathological conditions, tau becomes sequestered into insoluble aggregates called neurofibrillary tangles. This phenomenon is believed to have pathological consequences by promoting axonal transport deficits that ultimately lead to synaptic dysfunction and neuronal loss. To identify inhibitors of tau aggregation, a heparin-induced tau fibril formation assay was used that employed a recombinantly expressed fragment of tau, K18 (Q242-E372), bearing a P301L mutation (Gustke et al. 1994; Hong et al. 1998).
Gustke, N., B. Trinczek, et al. (1994). "Domains of tau protein and interactions with microtubules." Biochemistry 33(32): 9511-22.
Hong, M., V. Zhukareva, et al. (1998).
Li, W. and V. M. Lee (2006). "Characterization of two VQIXXK motifs for tau fibrillization in vitro." Biochemistry 45(51): 15692-701.
von Bergen, M., S. Barghorn, et al. (2001). "Mutations of tau protein in frontotemporal dementia promote aggregation of paired helical filaments by enhancing local beta-structure." J Biol Chem 276(51): 48165-74.
NCGC Assay Protocol Summary:
For screening, 2 uL/well human K18 P301L (15 uM unlabeled and 0.24 uM Alexa 594-labeled tau final concentrations) in reagent buffer (100 mM sodium acetate pH 7) was dispensed into black solid 1536-well plates (Grenier) using a solenoid-based dispenser. Following transfer of 23 nL compound or DMSO vehicle by a pin tool, 2 uL/well heparin (20 uM final concentration) in reagent buffer was added and the plate centrifuged 15 s at 1000 RPM. Plates were incubated 6 hr at 37 C and then 1 uL/well ThT (30 uM final concentration) was added. After a 1 hr ambient incubation, the plates were read by an Envision (Perkin Elmer) to monitor Alexa 594 FP (555 nm excitation and 632 nm emission).
Keywords: NIH Roadmap, MLPCN, MLI, MLSMR, NCGC, qHTS, tau, tauopathies, Alzheimer's disease, fibril, neurodegeneration, aggregation
% is set by controls: 0 for no effect and ±100 for the full control effect; potency is the fitted concentration of half-maximal effect.

Sequence of Microtubule-associated protein tau (Homo sapiens) (P10636 561-689 P618L limits assumed): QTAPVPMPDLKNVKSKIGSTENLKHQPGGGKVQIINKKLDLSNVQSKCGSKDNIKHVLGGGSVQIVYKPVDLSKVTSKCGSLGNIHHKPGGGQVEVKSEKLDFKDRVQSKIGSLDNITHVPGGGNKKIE

| SMILES | activity, negative = inhibition | Potency |
| --- | --- | --- |
| O=C(CSc1nc(Nc2ccc(F)c(F)c2)c2ccccc2n1)c1ccc(Cl)cc1 | -2.77% (inactive) |  |
| Cc1ccc(S(=O)(=O)N2CCCc3cc(NS(=O)(=O)c4cc(C)ccc4C)ccc32)cc1 | -9.07% (inactive) |  |
| CNc1nc(-c2ccccc2OC)nc2ccccc12 | -6.15% (inactive) |  |
| C(=N\N1CCN(c2ccccn2)CC1)/C1=C(N2CCOCC2)C(=C/c2ccccc2)/CC1 | 2.73% (inactive) |  |
| Cc1nc(SCCOc2ccc(Cl)cc2)[nH]c(=O)c1Cc1ccccc1 | -15.5% (inactive) |  |
| COc1ccc2c(c1OC)C(=O)OC2Nc1nc(-c2ccccc2)cs1 (stereo not drawn) |  | 31.6 µM (active) |
| O=C(COC(=O)c1ccccc1)Nc1cccc(S(=O)(=O)N2CCOCC2)c1 | -4.57% (inactive) |  |
| O=C(CCCN1C(=O)/C(=C/c2ccccc2)SC1=S)Nc1ccc(O)cc1 | -0.488% (inactive) |  |
| O=C(CCC(=O)N1CC2CCCN2c2ccccc21)NCc1ccccc1Cl (stereo not drawn) | 5.73% (inactive) |  |
| CCc1nc2cccnc2n1-c1ccc(CC(=O)Nc2c(C)cccc2C)cc1 | -3.28% (inactive) |  |
| COC(=O)c1ccccc1NC(=O)c1ccc2c(=O)n3c(nc2c1)CCCCC3 | 1.03% (inactive) |  |
| Cc1ccc(Cn2c(C)c3cnn(CC(=O)NCc4ccccc4)c(=O)c3c2C)cc1 | 5.78% (inactive) |  |
| COc1ccc(N(C(=O)c2cccnc2)S(=O)(=O)c2ccc3c(c2)n(C)c(=O)n3C)cc1 | -5.86% (inactive) |  |
| Fc1ccc(CSc2nc(NCc3ccccc3)c3ccccc3n2)cc1 | 0.594% (inactive) |  |
| COc1ccc(NC(=O)Nc2ccc3nsnc3c2)cc1 | 13.6% (inactive) |  |
| c1ccc(CSc2nnc(-c3ccco3)c(-c3ccco3)n2)cc1 |  | 12.6 µM (active) |
| Cc1ccc2oc3c(c(=O)c2c1)C(c1ccc([N+](=O)[O-])cc1)N(CCCN1CCOCC1)C3=O (stereo not drawn) | -14.4% (inactive) |  |
| Cc1ccc(Cn2cc(CCC(=O)NCc3ccc(OC(C)C)cc3)c3ccccc32)cc1 | -5.98% (inactive) |  |
| Cc1ccc(CNS(=O)(=O)c2ccc(C(=O)N(C)C)s2)cc1 | 7.1% (inactive) |  |
| CC(=O)Nc1ccc2nc(SCCOc3cc(C)cc(C)c3)sc2c1 |  | 12.6 µM (active) |
| COc1ccc(N2CCN(c3nc(-c4ccccc4F)nc4ccccc34)CC2)cc1 | 8.29% (inactive) |  |

| SMILES | activity, negative = inhibition | Potency |
| --- | --- | --- |
| c1ccc2c(NCC3CCCO3)nc(-c3ccncc3)nc2c1 (stereo not drawn) | -0.627% (inactive) |  |
| Cc1cccc(N2CCN(C(=O)c3cnc(N4CCCC4)nc3C)CC2)c1C | 3.19% (inactive) |  |
| CC(C)(C)c1nnc(NC(=O)C2c3ccccc3Oc3ccccc32)s1 |  | 15.8 µM (active) |
| Cc1ccc(C(=O)Nc2ccc(C(=O)O)cc2)cc1S(=O)(=O)Nc1ccccc1 | -5.55% (inactive) |  |
| Cc1ccc(-c2nn(-c3ccccc3)cc2/C=C/C(=O)Nc2cccc(S(N)(=O)=O)c2)cc1 |  | 14.1 µM (active) |
| Cc1ccc(C)c(N2CCN(c3ccc4cc(S(=O)(=O)N5CCC(C)CC5)ccc4n3)CC2)c1 | -6.87% (inactive) |  |
| O=C(Nc1cccc(NC(=O)c2ccc(Br)cc2)c1)c1ccccc1 | -12.3% (inactive) |  |
| O=C(O)/C=C/c1cn(-c2ccccc2)nc1-c1cccs1 | -2.28% (inactive) |  |
| Clc1ccc(CSc2nncn3c2cc2occc23)cc1 | -6.93% (inactive) |  |
| Cc1ccc(C)c(S(=O)(=O)c2nnn3c2nc(N2CCOCC2)c2sccc23)c1 | -0.999% (inactive) |  |
| CN(C)S(=O)(=O)c1cccc(C(=O)Nc2cccnc2)c1 | 4.52% (inactive) |  |
| CC(=O)c1cccc(S(=O)(=O)N2CCC(n3nnc4cc(F)ccc43)CC2)c1 | -5.37% (inactive) |  |
| Cc1ccc(N(CC(=O)NCC(C)c2ccccc2)S(=O)(=O)N(C)C)cc1 (stereo not drawn) | -10.6% (inactive) |  |
| Cc1cccc(C(=O)N2CCc3cc(CNC(=O)Cc4ccc(F)cc4)ccc32)c1 | 12.6% (inactive) |  |
| CCN(CC(=O)NCCc1ccccc1)S(=O)(=O)c1ccccc1 | -6.4% (inactive) |  |
| N#C/C(=C\c1ccccc1C(F)(F)F)C(=O)Nc1ccccc1F | 0.663% (inactive) |  |
| Cc1c(Cl)cccc1-c1ccc(CNCCCSc2nnnn2C)o1 | 11.9% (inactive) |  |
| CCc1ccccc1NC(=O)N1CCC2(CC1)Oc1ccccc1C(=O)N2Cc1ccccc1F | 0.521% (inactive) |  |
| Cn1sc(=O)c2cc(S(=O)(=O)NC3CC3)ccc21 |  | 28.2 µM (active) |
| CC(C)(C)OC(=O)N1CCC(c2c(C(=O)Nc3ccc4c(c3)OCO4)cnn2-c2ccccc2)CC1 | 8.34% (inactive) |  |
| O=c1[nH]c2ccccc2n2c(-c3ccccc3)nnc12 |  | 14.1 µM (active) |

| SMILES | activity, negative = inhibition | Potency |
| --- | --- | --- |
| COc1ccc(-n2c(SCC(N)=O)nc3c(oc4ccccc43)c2=O)cc1 | -5.07% (inactive) |  |
| Cc1ccc(Cl)cc1N1CCN(C(=O)C2CCC(CNS(=O)(=O)c3cccs3)CC2)CC1 (stereo not drawn) | -0.505% (inactive) |  |
| COc1ccc(CCNC(=O)c2ccc(-n3c(C)cc4c3CCCC4)cc2)cc1OC | -18.1% (inactive) |  |
| Cc1ccc(C(=O)N2c3ncnn3C3(CCCCC3)[C@@H]3CCCC[C@@H]32)cc1 | -0.63% (inactive) |  |
| COc1ccc(/C=C2\SC(=S)N(CC(=O)NNC(=O)c3ccncc3)C2=O)cc1 | 0.355% (inactive) |  |
| COc1ccccc1C(=O)NCCn1cc(SCc2ccccc2Cl)c2ccccc21 | 7.76% (inactive) |  |
| COc1ccc(-c2nn(-c3ccccc3)cc2/C=C\C(=O)Nc2ccc(C(=O)O)cc2)cc1 | -13.7% (inactive) |  |
| CCCOc1ccc(NC(=O)CC2C(=O)N(c3ccccc3)C(=O)N2Cc2ccco2)cc1 (stereo not drawn) | -1.22% (inactive) |  |
| O=c1c(O)c(Br)ccc2c(Br)c(O)c(O)c(O)c12 |  | 10 µM (active) |
| COC(=O)c1c(NC(=O)C(C)Oc2ccc(Cl)c(C)c2)sc(C)c1C (stereo not drawn) | -9.25% (inactive) |  |
| Cc1cccc(NC(=O)Nc2cccc(Oc3c(F)c(F)c(F)c(F)c3F)c2)c1 |  | 8.91 µM (active) |
| Nc1ccc2nc3c(=O)[nH]c(=S)[nH]c3nc2c1 |  | 2.24 µM (active) |
| CCOc1ccc2nc(Nc3nc4ccc(NC(C)=O)cc4s3)sc2c1 | 17.7% (inactive) |  |
| COc1ccccc1N1CCN(C2C(=O)c3ccccc3N2C(C)=O)CC1 (stereo not drawn) | 1.47% (inactive) |  |
| c1ccc2c(Nc3ccncc3)nc(-c3ccoc3)nc2c1 | 2.73% (inactive) |  |
| O=C(Cn1c(=O)n(Cc2ccccc2)c(=O)c2sc3ccccc3c21)Nc1ccccc1F |  | 28.2 µM (active) |
| COc1ccc(/C=N/S(=O)(=O)c2ccccc2)cc1OC | 1.5% (inactive) |  |
| CCN1CCc2nc3sc(C(=O)Nc4ccccc4OC(F)(F)F)c(N)c3cc2C1 | 7.89% (inactive) |  |
| COc1ccc(-c2nc(SCC(=O)N3CCCCC3C)n[nH]2)cc1 (stereo not drawn) | 0.155% (inactive) |  |
| CCN(CC)S(=O)(=O)c1ccc2c(c1)N(CC(=O)NCC(C)c1ccccc1)C(=O)CO2 (stereo not drawn) | -5.51% (inactive) |  |
| Fc1ccc(Nc2nc(SCc3ccccc3Cl)nc3ccccc23)cc1 |  | 6.31 µM (active) |
